From ChEMBL document CHEMBL3988442, “University of Dundee, Small-Polar-MMV Screening Library” (2021)
Among all 48,000 compounds or so, about 13,000 (27%) showed an effect of 50% or more. The list shows a part of the results.

What follows are compounds tested on Wolbachia pipientis (assay: Anti-Wolbachia Cell-Based Screen). Details: 5 µM.
Format: functional
Design: scale not given: in the data most compounds retested in dose-response had high values
In the case of `O=C(NCc1ccccc1F)NCC(O)c1cccc(F)c1` (stereo not given), the “Percent Effect” value is reported as 109.5%. With `c1cn2c(n1)CO[C@@H](CNCc1ccc3c(c1)OCO3)C2` the “Percent Effect” value was -4.812%. With `Cc1csc(CNC(=O)NC(C)c2ccc3c(c2)CCC(=O)N3)n1` (stereo not given) the “Percent Effect” value was 108.8%. With `Cn1cc(CN2CCC3(CC2)CC(c2ccncc2)C(=O)N3)cn1.O=C(O)C(F)(F)F.O=C(O)C(F)(F)F` (stereo not given) the “Percent Effect” value was 4.796%. With `Cc1noc([C@H]2C[C@@H]3CCN(CC4CCOCC4)C[C@H]3O2)n1.O=C(O)C(F)(F)F` the “Percent Effect” value was 8.046%. With `Cc1cccc2c1cnn2CCC(=O)NCC(=O)N(C)C` the “Percent Effect” value was 14.92%. In the case of `O=C(O)C(F)(F)F.O=C(O)CCC(=O)N1CCN(CC2CC2)c2ncccc2C1`, the “Percent Effect” value is reported as -20.91%. With `O=C(CN1CCN(c2ccnc3c(F)ccc(F)c23)CC1)N1CCCC1` the “Percent Effect” value was -6.623%. `CCc1nc(CC(=O)NC(C#N)CC)cs1` (stereo not given) was tested, and the “Percent Effect” value was -7.062%. With `Cc1cccnc1CNCC1(O)CCCN(Cc2ccc(F)cc2)C1=O` (stereo not given) the “Percent Effect” value was 9.379%. In the case of `COc1cc(N2CC[C@H]3O[C@@H](C(=O)NC4CCCC4)CC[C@H]32)ncn1.O=C(O)C(F)(F)F`, the “Percent Effect” value is reported as 90.73%. `O=C(O)C(F)(F)F.O=C(O)C(F)(F)F.c1csc(CN2CCC3(CC2)CCN(CC2CCOCC2)C3)n1` was tested, and the “Percent Effect” value was -8.285%. For `Cc1ccc(NC2CCN(C(=O)CCOCC(F)(F)F)CC2)nn1`, the “Percent Effect” value was 69.22%. In the case of `O=C(Cc1cccc(F)c1)NCCNS(=O)(=O)C1CCCC1`, the “Percent Effect” value is reported as 103.6%. For `COc1nc(C)c(C(=O)NCc2cc(N3CCOCC3)ncn2)s1`, the “Percent Effect” value was -8.084%. `COc1ccc(OC)c(C(O)CN2CCN(C3CCCC3)CC2)c1` (stereo not given) was tested, and the “Percent Effect” value was 3.384%. For `Cc1ncc2c(c1CNC(=O)C1(c3ccc(F)cc3)CC1)CCNC2`, the “Percent Effect” value was 13.15%. In the case of `CNS(=O)(=O)CC(=O)N(C1CCCC1)C1CC1`, the “Percent Effect” value is reported as -5.548%. `COc1ccccc1CNC(=O)c1ccccc1-n1cnc(CN)c1` was tested, and the “Percent Effect” value was 104.3%. In the case of `OCCCN1CCc2onc(C(c3ccccc3)c3ccccc3)c2C1`, the “Percent Effect” value is reported as 6.435%. `CN(CCCc1cc(-c2ccc(F)cc2)n(C)n1)CC(N)=O` was tested, and the “Percent Effect” value was 124.4%. `CCc1ncc2c(n1)CN(CC(=O)Nc1nnc(C)s1)CC2` was tested, and the “Percent Effect” value was -0.5205%. In the case of `FC(F)(F)c1ccc2nc([C@H]3CCN(C4CCOCC4)C3)[nH]c2c1`, the “Percent Effect” value is reported as -2.136%. For `CCc1nc(CC(=O)Nc2cnn(CC3CCCO3)c2)cs1` (stereo not given), the “Percent Effect” value was -8.649%. `COCC(=O)NCC(Cc1cccc(F)c1)n1cccc1` (stereo not given) was tested, and the “Percent Effect” value was 5.07%. `CN(C)c1ncc(CNS(=O)(=O)c2cccc3ccccc23)n1C` was tested, and the “Percent Effect” value was 5.382%. With `O=C(CSc1ccncc1)N1C[C@H]2CC[C@@H]1CN(Cc1cccnc1)C2` the “Percent Effect” value was 5.846%. `COCc1cnc2n1CCN(C(=O)c1cc3cc(Cl)ccc3o1)C2C` (stereo not given) was tested, and the “Percent Effect” value was 1.755%. For `COCC(C)N(C)C(=O)c1nc(S(C)(=O)=O)n2ccccc12` (stereo not given), the “Percent Effect” value was -2.923%. For `CC(C)C(=O)N1Cc2ccccc2CC2(CCCCN2C)C1` (stereo not given), the “Percent Effect” value was 96.75%. With `CN1CCC(Cc2nc(-c3cnccn3)n(C3CCS(=O)(=O)C3)n2)CC1` (stereo not given) the “Percent Effect” value was -23.71%. With `CC1=N[C@@]2(CC[C@@H]3CN(Cc4ccc(C)cc4)C[C@@H]32)C(=O)N1CC1CC1.O=C(O)C(F)(F)F` the “Percent Effect” value was 104.5%. For `CNC(=O)C1CCCCN1C(=O)CCn1cnc2sccc2c1=O` (stereo not given), the “Percent Effect” value was 2.602%. With `Cc1nnc(NC(=O)CN2CCCC(c3ccn[nH]3)C2)s1` (stereo not given) the “Percent Effect” value was 8.304%. In the case of `CC(C)(C)Nc1nc(-c2cccnc2)c(-c2ccnc(NCCO)n2)s1`, the “Percent Effect” value is reported as 93.88%. In the case of `O=C1CC2(CCN(C(=O)c3ccccc3)C2)Nc2ccccc2N1` (stereo not given), the “Percent Effect” value is reported as 106.1%. `CCc1nnsc1-c1nc(C(C)C)nn1-c1ccc2c(c1)OCO2` was tested, and the “Percent Effect” value was 11.97%. `CCC(NC(=O)c1ccc2[nH]ccc2c1)C(=O)N1CCOCC1` (stereo not given) was tested, and the “Percent Effect” value was 6.827%. `Cc1cc(C(=O)NCCSC2CCCC2)no1` was tested, and the “Percent Effect” value was -0.7527%. In the case of `Cc1cc(Br)ccc1C(=O)N(C)CCNS(C)(=O)=O`, the “Percent Effect” value is reported as -13.91%. For `CC(C)Cc1ncc2c(n1)CN(c1nccc(NC(C)C)n1)C2`, the “Percent Effect” value was -6.813%. In the case of `CN(CCc1ccc2c(c1)CCO2)CC1CCS(=O)(=O)C1` (stereo not given), the “Percent Effect” value is reported as 6.378%. In the case of `NS(=O)(=O)CCNC(=O)c1cc2cccc(F)c2o1`, the “Percent Effect” value is reported as -1.054%. With `CN1CC[C@H](N(Cc2ccccc2)Cc2ccccc2)C[C@H](O)C1` the “Percent Effect” value was 97.14%. `O=C(CCCc1nnc(-c2ccccc2)o1)N1CCN(CCO)CC1` was tested, and the “Percent Effect” value was -6.561%. For `CC(C)c1cc(NC(=O)CN2CCc3nn(C)c(=O)cc3C2)on1`, the “Percent Effect” value was -16.14%. For `Cc1cc(C#N)ccc1S(=O)(=O)NCc1cnc(N(C)C)n1C`, the “Percent Effect” value was -10.13%. For `Cn1ccc(NCc2cc3cc(F)ccc3o2)n1`, the “Percent Effect” value was 107%. With `CCc1oc(C(=O)OC)cc1Cn1cccc(C(F)(F)F)c1=O` the “Percent Effect” value was 2.78%. In the case of `NC(=O)Cn1c(SCc2noc(-c3ccsc3)n2)nnc1C1CC1`, the “Percent Effect” value is reported as 7.901%. `Cc1nc2c(c(NCC(O)c3ccccc3Cl)n1)CCNCC2` (stereo not given) was tested, and the “Percent Effect” value was -5.653%. With `COC(=O)NCC(=O)NC1CC(C)(C)Cc2oc(C)cc21` (stereo not given) the “Percent Effect” value was -2.578%. With `Cc1ccc(N(CCC#N)C(=O)CN2CCCC2c2cccs2)cc1` (stereo not given) the “Percent Effect” value was -26.13%. For `O=C(O)C(F)(F)F.O=S(=O)(C1CC1)N1C[C@H]2CCC[C@@]2(COc2ccccn2)C1`, the “Percent Effect” value was 2.736%. With `N#Cc1cccnc1N[C@@H]1c2ccccc2C[C@@H]1O` the “Percent Effect” value was 4.876%. For `Cc1cn2c(n1)C(CNCc1cnn3ccccc13)CCC2` (stereo not given), the “Percent Effect” value was 10.2%. In the case of `Cc1cnn(CC2CCCCN2Cc2ncc(C(C)(C)C)o2)c1` (stereo not given), the “Percent Effect” value is reported as 103.7%. For `CC(C)N1CCC(C(=O)N2CCN(c3cccc(C(=O)O)c3)CC2)CC1`, the “Percent Effect” value was 106.6%. `Cc1noc([C@@]23CCO[C@@H]2CCN(C(=O)c2ccsc2)C3)n1` was tested, and the “Percent Effect” value was 10.18%. `Cc1nc(NC2CCN(S(=O)(=O)c3ccccc3)CC2)[nH]c(=O)c1C` was tested, and the “Percent Effect” value was 93.81%. For `O=C(CNc1cc(-c2ccccc2)nc2ccnn12)NC1CC1`, the “Percent Effect” value was -3.438%. With `CCc1nc(COc2ccc(OCc3cnn(C)c3)cc2)no1` the “Percent Effect” value was -33.42%. In the case of `CCN1CCn2c(C)cnc2C12CCN(C(=O)CC(C)C)CC2.O=C(O)C(F)(F)F.O=C(O)C(F)(F)F`, the “Percent Effect” value is reported as -11.73%. With `CN(C)C(=O)CN1CCC2(COCc3cnc(-c4ccccc4)nc32)C1` (stereo not given) the “Percent Effect” value was 100.5%. For `CNc1cncc(C2CCCN2C(=O)Cn2c(=O)oc3ccccc32)n1` (stereo not given), the “Percent Effect” value was 88.17%. In the case of `CNC(=O)c1ccc(OC)c(NCc2noc(-c3cccs3)n2)c1`, the “Percent Effect” value is reported as -3.924%. In the case of `CCc1cc(C(=O)N2CCC(C3CCN(c4ncccn4)CC3)C2)on1` (stereo not given), the “Percent Effect” value is reported as -2.788%. In the case of `CC(NC(=O)CCn1cccn1)c1cccs1` (stereo not given), the “Percent Effect” value is reported as -33.21%. `COCCN1C(=O)CC(c2cccnc2)C12CCN(C(=O)C1CC1)CC2.O=C(O)C(F)(F)F` (stereo not given) was tested, and the “Percent Effect” value was 106.6%. With `CCN1CC2(CCC1=O)CCN(C(=O)C(O)c1cccc(Cl)c1)CC2` (stereo not given) the “Percent Effect” value was -4.5%. With `CCOc1ccc(NC2CCN(C(C)C)C2=O)cn1` (stereo not given) the “Percent Effect” value was -21.57%. `Cc1noc(C(C)C)c1C(=O)NCc1ccc(N(C)C)c(F)c1` was tested, and the “Percent Effect” value was 78.48%. In the case of `CNc1ncc(CN(C)c2nc(C)c3ccc(S(C)(=O)=O)cc3n2)cn1`, the “Percent Effect” value is reported as 9.72%. With `Cc1nn(C)c(Oc2cccc(F)c2)c1NC(=O)C1CCCO1` (stereo not given) the “Percent Effect” value was 1.382%. `CCc1cc(N2CCC(NCCc3ccc(C)o3)CC2)nc(C)n1` was tested, and the “Percent Effect” value was 97.78%. In the case of `CC[C@@]1(O)CCN(C(=O)CCNC(=O)c2ccc(F)cc2)C[C@H]1O`, the “Percent Effect” value is reported as -29.52%. `Cc1nc[nH]c1CNC1CC(=O)N(CCc2cccc(Cl)c2)C1` (stereo not given) was tested, and the “Percent Effect” value was 94.18%. `O=C(C1CCOCC1)N1C[C@@H](F)[C@@H](OCc2nc3cc(F)ccc3[nH]2)C1` was tested, and the “Percent Effect” value was -12.95%. `COCCNc1ccc(CNC(=O)C2COc3ccccc32)cc1` (stereo not given) was tested, and the “Percent Effect” value was -1.749%. With `CC/C=C(/C)C(=O)N1CSCC1C(=O)N(C)CCc1ccncc1` (stereo not given) the “Percent Effect” value was -7.241%. In the case of `O=C(O)C(F)(F)F.O=C(O)C(F)(F)F.O=C([C@H]1CN(Cc2nccs2)C[C@H]2OCC[C@@H]12)N1CCCCO1`, the “Percent Effect” value is reported as -13.3%. `Cc1oc(C(=O)Nc2cccc(Cl)c2C)cc1S(N)(=O)=O` was tested, and the “Percent Effect” value was 64.05%. In the case of `O=C(Cc1ccc(-n2cnnn2)cc1)Nc1nncs1`, the “Percent Effect” value is reported as -7.49%. For `COC(=O)CCCn1ccnc1-c1ccc(OC)c(F)c1F`, the “Percent Effect” value was -8.612%. With `CC(O)Cc1cn(CC2CCN(C3CCSCC3)CC2)nn1` (stereo not given) the “Percent Effect” value was -14.87%. `COc1ccc(OC)c(CNCc2c(C)nc3sc(C)cn23)c1` was tested, and the “Percent Effect” value was 17.49%. For `CCC1CN(C(=O)c2ccccc2N2CCCC2)CCN1C(C)C` (stereo not given), the “Percent Effect” value was -3.455%. In the case of `N#Cc1nccnc1NC1CCN(c2ccccc2Br)C1` (stereo not given), the “Percent Effect” value is reported as -11.54%. With `COc1ccc(C(=O)N(CCO)Cc2ccccc2)c(OC)n1` the “Percent Effect” value was 150.7%. With `O=C(O)C(F)(F)F.O=C(c1ccccc1)N1C[C@@H]2CCCO[C@@H]2[C@H](N2CCOCC2)C1` the “Percent Effect” value was -6.046%. For `CCOC1COC2(CCN(C(=O)c3cccc(C)n3)CC2)C1.O=C(O)C(F)(F)F` (stereo not given), the “Percent Effect” value was 94.67%. In the case of `COc1c(C2CCCN2C(=O)c2cccn2C)c(C)nn1C` (stereo not given), the “Percent Effect” value is reported as -5.9%. In the case of `CC(C)c1cc(CNC(=O)N2CCC(Cc3cnn(C)c3)C2)on1` (stereo not given), the “Percent Effect” value is reported as 2.959%. `Cc1nc(N2CCCCC2)ncc1C(=O)N1CC(C)(C)[C@@](C)(O)C1` was tested, and the “Percent Effect” value was 13.78%. In the case of `Cc1ncnc(NC(CC(C)(C)C)c2cccnc2)c1C` (stereo not given), the “Percent Effect” value is reported as -0.1537%. For `CNc1nc2c(s1)C(=O)CN(C(=O)[C@@H](N)Cc1cccc(OC)c1)C2`, the “Percent Effect” value was 113.9%. For `CN(CCc1ccccc1)Cc1cnc(C2(C)CCCCO2)nc1` (stereo not given), the “Percent Effect” value was 153.2%. In the case of `Cc1sc2nc(SC(C)c3nc(C(C)(C)C)no3)nc(N)c2c1C` (stereo not given), the “Percent Effect” value is reported as 10.97%. For `c1ccc2oc(N3CCCC3Cn3cncn3)nc2c1` (stereo not given), the “Percent Effect” value was 106.1%. In the case of `CCN1CCN(C(=O)C(C)SC)CC1` (stereo not given), the “Percent Effect” value is reported as -3.808%. In the case of `Cc1nn(C)c(C)c1CNCc1cccnc1N1CCOCC1`, the “Percent Effect” value is reported as 117.5%. With `Cc1cc(C(=O)N[C@H](C)c2onc(-c3cccnc3)c2C(=O)O)c(C)o1.Cl` the “Percent Effect” value was -10.14%. `Cc1cc(-c2ccccc2C(=O)O)nc(C2CCCCN2C)n1` (stereo not given) was tested, and the “Percent Effect” value was 97.78%. `Cc1ccc(NC2CCN(C(=O)c3ccnc(N(C)C)c3)CC2)nn1` was tested, and the “Percent Effect” value was 106.8%. `CCOCCC(=O)N(C)CC1Cc2ccccc2CN1C` (stereo not given) was tested, and the “Percent Effect” value was 13.82%.
